# From the supplement of paper PMC7556523
# Unmarked numbers belong to inactive results.
# Tests used:
# [1] = system: Sporothrix brasiliensis CBS 133006; test: growth inhibition relative to untreated control; higher = more growth inhibition (more antifungal activity), active = 80 or more; extreme values may be limits of the assay; conditions: 1 µM; 48 h
# Outline: (§1)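 Library compounds at a final 1 μM were incubated with yeast-form cells of the reference isolates (1 x 10^5 CFU/ml) for 48 h at 35°C in 5% CO2. Growth was judged by inverted light microscopy and measured spectrophotometrically in quadruplicate runs. Values give percent growth inhibition relative to untreated cells.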
# [2] = system: Sporothrix schenckii ATCC 32286; test: as above; conditions: 1 µM; 48 h
# Outline: as §1
SMILES,growth inhibition [1] [%],growth inhibition [2] [%]
CC(C)(C)c1cnc(NC(=O)c2ccccc2O)s1,8,0
COc1cc2ncnc(NC3CCN(Cc4ccccc4)CC3)c2cc1OC,8,0
CCOc1ccc2cc(-c3nn(C(C)(C)C)c(N)c3C(N)=O)cnc2c1,0,2.5
CCC(=O)Nc1ccccc1C(=O)Nc1ccccn1,0,1.5
COc1ccc2nccc(NC(=O)C3CCN(CCc4ccc(Cl)cc4)CC3)c2n1,39,0
NS(=O)(=O)c1cncc(-c2ccc3nccc(-c4cn[nH]c4)c3n2)c1,5.5,2
NCCCC(N)(C(=O)O)C(F)F (stereo not drawn),13.5,17.2
FC(F)(F)c1ccc(N(c2cccnc2)C2CCN(c3ccc(C(F)(F)F)cn3)CC2)cc1,0,0
CN1CCC(c2cc(-c3ccncc3)c(-c3ccc(F)cc3)[nH]2)CC1,9,10
Clc1ccc(CN2CCN(C3=NCCN3)CC2)cc1Cl,18.8,17
CC(C)n1ncc2c(C(=O)NCC(c3cccs3)N3CCOCC3)cc(-c3ccccc3)nc21 (stereo not drawn),2,12.8
COc1cc(C2=NCCN2)ccc1-n1cc(-c2cccc(C3=NCCN3)c2)nn1,18.5,5.5
CN1CCN(S(=O)(=O)c2ccc(-c3ccc4c(Nc5ncc(Cl)cn5)ccnc4c3)cc2)CC1,13,10.8
COc1ccc(-c2nnc3ccc(-c4cccc(C(C)C)c4)cn23)cc1OC,17,16.8
CC(=O)N1CCN(c2ccc(Oc3ccc(Cl)cc3O)cc2)CC1,3.5,0.75
Nc1cccnc1Nc1ccc(Cl)cc1,13.8,0
C[C@]1(COc2ccc(N3CCC(Oc4ccc(OC(F)(F)F)cc4)CC3)cc2)Cn2cc([N+](=O)[O-])nc2O1,7.25,4.5
CCc1ccc(S(=O)(=O)Nc2cc(CN3CCN(CCC(C)C)CC3)ccc2C)cc1,1.75,21.2
Cc1ccc2[nH]c3c(NCCN(C)C)ncnc3c2c1,2,0
CNC(=O)C1Cc2ccccc2N1C(=O)Cc1ccc(F)cc1 (stereo not drawn),32.2,3.25
CO[C@@H](C(=O)N1Cc2[nH]nc(NC(=O)c3ccc(N4CCN(C)CC4)cc3)c2C1)c1ccccc1,16.2,1.5
COc1ccc(-c2cnc3ccc(NCc4ccc(S(N)(=O)=O)cc4)nn23)cn1,26.8,18.2
COc1cccc(-n2nnnc2S(=O)(=O)Cc2ccccc2)c1,19,6
CCOC(=O)c1c(NC(=O)c2c(F)c(F)c(F)c(F)c2F)sc(C(N)=O)c1C,13.8,0
COc1ccc(CN2CCOc3ccc(C(C)(O)CN(C)C)cc3C2)cc1C (stereo not drawn),1.25,16
c1csc(-c2cnc3sc(NCC4CCOCC4)nn23)c1,19.8,8.75
Cc1ccccc1CN1CCC(O)(c2ccc(Cl)c(C(F)(F)F)c2)CC1,0,0

SMILES,growth inhibition [1] [%],growth inhibition [2] [%]
Cc1nc(-c2ccccn2)nc(N2CCC(Cc3ccccc3)C2)c1Cl (stereo not drawn),63,13
O=C(Nc1cccc(-c2ccc(NCCCN3CCCC3)nc2)c1)c1ccccc1,14.8,6
O=C(c1[nH]nc2c1CCCC2)N1CCN(Cc2ccc3c(c2)OCO3)CC1,9.75,16.2
O=C(NC1CC1)c1ccc(N2CCOc3ccc(Cl)cc32)s1,7,11.8
CC(C)(C)c1cc(C(=O)N2CCN(c3nccnc3C#N)CC2)n(Cc2ccccc2)n1,25.8,15.8
CN1CCCC1CCO[C@](C)(c1ccccc1)c1ccc(Cl)cc1 (stereo partly drawn),11.8,14.8
C[C@H](C(N)=O)N1CCCC[C@H]1c1ccc(OCc2cccc(F)c2)cc1,6.5,10
CCCCOC(=O)Nc1cc2nc(C3CCCCC3)[nH]c2cc1N1CCCC1,11,0
CC(Oc1cccc(Cl)c1)C(=O)Nc1ccc2oc(-c3ccncc3)nc2c1 (stereo not drawn),20,4.25
Cc1cc(C(=O)Nc2cnn(Cc3ccc(Cl)cc3Cl)c2)no1,5.75,12
CC1CC1C(=O)NC1CCN(CC2(c3ccccc3)CCCCC2)CC1 (stereo not drawn),12.8,20.5
CNc1cc(C)nc(C2CN(C(=O)c3n[nH]c4ccccc34)CCO2)c1 (stereo not drawn),5.75,4.5
Cc1cc(C)cc(COc2ccc3c(C)c(CCC(=O)O)c(=O)oc3c2C)c1,3.75,1.5
Cc1ccc(NC(=O)CC2COc3ccccc3O2)cc1Cl (stereo not drawn),10,0
CC(C)(CN)c1nc(-c2ccc(Cl)c(O)c2)c(-c2ccnc(N)n2)[nH]1,7,21.8
COc1ccc2nc(C)cc(OCC(=O)Nc3ccccc3OC)c2c1,6,0.75
COc1ccc(-c2cncc3ccc(C(=O)NCCCn4ccnc4)nc23)cc1,16,16.5
COc1ccc(C2(C(=O)Nc3ccc(Br)cc3)CCCC2)cc1,59.8,13
Nc1ncnc2c1c(Cc1cccc3ccccc13)nn2CC1CCNCC1,0,0
CCC(NC(=O)c1ccccc1NC(=O)c1ccc(C)cc1)C(=O)OC (stereo not drawn),10,5.75
CS(=O)(=O)c1ccccc1C(=O)N(Cc1ccccc1)c1ccccc1,13.2,24
Cc1cc(OCC(=O)NCc2ccccc2)c2cc(Br)ccc2n1,10,4
CNc1snc(C)c1C(=O)NCCOc1ccc(OC)cc1,12.2,7.5
Cc1cc2ccccc2n1CC(=O)N1CC(C(=O)N2CCCCC2)Oc2ccccc21 (stereo not drawn),14.8,10.8
CN1CCN(S(=O)(=O)c2ccc(-c3ccc4c(Nc5ccc6nn[nH]c6c5)ccnc4c3)cc2)CC1,4.25,7.5
COc1cc(CN2CCC3(C=Cc4ccccc43)CC2)cc2c1OCO2,4.25,3.25
COc1ccc(S(=O)(=O)Nc2ccc(CN3CCN(C(=O)c4cccc(C#N)c4)CC3)cc2)cc1,4.25,7.75
